Compound activity as filed in PubChem BioAssay.
Compounds with a hit are over-represented: about 1.6% of the library has one in this group of screens.
eIF4E-4G inh – inhibitors of eIF4E and eIF4G interaction in translation initiation | inhibition, % at 21.7 µM | TR-FRET eIF4E-eIF4GI(517-606) binding, 2 h | 0.37% of 220,000 active | P63073+Q04637;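 active means inhibition above about 30%, limit read from the data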;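 further: 0% = full FRET control wells and 100% = background wells lacking eIF4GI fragment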
eIF4H inh – inhibitors of RNA binding by human eIF4H; eIF4H fluorescence polarization binding assay; inhibition, % at 35 µM; 0.94% of 290,000 active; Q15056;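 further: calls also rest on retests at 20 µM and on dose response follow-up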
PABP FP inh – blocks human PABP binding to poly(A) RNA | P11940 | AID 2014 | fluorescence polarization | 1% of 290,000 active | inhibition, % at 35 µM;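 further: calls also rest on retests at 20 µM and on dose response follow-up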
PERK inhibitor – inhibitors of human PERK kinase | Q9NZJ5 | CHO PERK-DD fusion, SEAP luminescence translation reporter | inhibition, % at 5.6 µM | 0.17% of 220,000 active | AID 1416;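 active means inhibition above the mean inhibition of all tested compounds plus 3 SD, set separately per screening campaign, cut at about 2.9% in these data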;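 further: PERK kinase domain activated by AP20187 dimerizer at 100 nM; 0% = DMSO with dimerizer and 100% = rapamycin at 8.4 µM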
PABP1 MLLE inh – blocks PAM2 peptide binding to the PABP1 MLLE domain. P11940. GST-MLLE / FITC-PAM2 fluorescence polarization. inhibition, % at 20 µM. 0.36% of 360,000 active. AID 588489; in the data active means inhibition above about 35%, passing the limit was not always enough;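 further: plate controls were DMSO wells with GST-MLLE for no effect and wells lacking GST-MLLE protein for full effect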
* = called active by the depositor; ? = inconclusive; nt = no result shown; + = active, no number; [ ] = another dose, or the depositor's remark. Unless noted, how the calls were made is not given here.

SMILES	eIF4E-4G inh	eIF4H inh	PABP FP inh	PERK inhibitor	PABP1 MLLE inh
COc1ccc2ccc(=O)oc2c1CC(=O)C(C)C	nt	nt	nt	nt	4
Nc1nnc(CC(=O)N/N=C\c2ccc(-c3cccc(Cl)c3)o2)s1	-1	-9	-10	1	-31
O=[N+]([O-])c1cccc(NC(=S)Nc2nc(-c3ccccc3Cl)cs2)c1	nt	14	-3	nt	42*
CCOc1ccc(C(=O)N/N=C/c2ccc(-c3ccc(S(=O)(=O)Nc4ncccn4)cc3)o2)cc1	-4	69*	32*	1	-1
COc1ccc(C(=O)Nc2ccccc2C(N)=O)cc1	100*[fluorescence artefact?]	5	9	0	-9
NCCCCC(N)c1cn([C@@H](CCC(=O)O)C(=O)N2CCNCC2)nn1 (stereo partly drawn)	nt	nt	nt	nt	-9
COc1ccc(Cl)cc1CC=NNC(=O)c1ccncc1	nt	nt	nt	nt	5
Nc1nc(N=Nc2ccc(O)cc2)cc(=O)[nH]1	nt	nt	nt	nt	52*
COc1ccccc1/C=C/C(=O)c1c2c(c(C)[nH]c1=O)CCCC2	67*	-4	-6	-1	1
Cc1ccc(S(=O)(=O)Nc2cncnc2NS(=O)(=O)c2ccc(C)cc2)cc1	nt	nt	nt	nt	14
CN(C)c1cccc(C(=O)OCc2cc(=O)oc3cc(O)ccc23)c1	16	88*	70*	1	1
O=C(O)c1cc(O)c2c(c1)C(=O)c1cc(O)cc(O)c1C2=O	8	90*	76*	-1	-9
c1ccc2c(c1)oc1c(-c3ccc4nccn4c3)cccc12	nt	nt	nt	nt	-81
N#C/C(=N/Nc1ccc(OC(F)(F)F)cc1)C(N)=S	7	-7	0	0	41*
Cc1cccc(C(=O)OCC(=O)N2CCCC2=O)c1O	nt	nt	nt	nt	-4
O=C(Nc1ccc2nc(-c3ccco3)c(-c3ccco3)nc2c1)NC1CC1	41*[fluorescence artefact?]	99	-6	0	18
Cc1cccc(COc2ccccc2C(=O)OCC(=O)N(C)c2c(N)n(Cc3ccccc3)c(=O)[nH]c2=O)c1	nt	8	8	nt	-8
CCN(CC)S(=O)(=O)c1ccc(C(=O)NCc2ccc3c(c2)cc(C)n3C)cc1	-5	20	2	0	46*
C=C(C)CCOC(=O)C(CC(=O)O)NCc1ccco1 (stereo not drawn)	12	?	24*	1	-10
O=C(O)c1ccc2c(c1)C(=O)/C(=C/c1ccccc1)C2=O	9	83	8	1	40*
CCN1/C(=C/c2ccc3ccccc3[n+]2CC)C=Cc2ccccc21	46*[fluorescence artefact?]	-24	-60	-2	-89
CC(=O)Nc1ccc(C(=O)OCC(=O)N(C)C2CCCCC2)cc1	1	+	78	-1	2
CCCc1cc(C(=O)Nc2ccc(OC)cc2[N+](=O)[O-])cs1	nt	-2	19	nt	11
COC(=O)[C@H]1C[C@@]2(O)CN(S(=O)(=O)c3ccc(C)cc3)C[C@@]2(OC(=O)NCC2CCCCC2)C[C@H]1C(=O)OC	nt	nt	nt	nt	11
O=C(Cn1ccnc1)c1ccc(Cl)cc1	nt	1	-6	nt	-12
SMILES	eIF4E-4G inh	eIF4H inh	PABP FP inh	PERK inhibitor	PABP1 MLLE inh
Cc1cnc(=O)[nH]c1SCc1ccccc1F	nt	-2	2	nt	-14
N#Cc1ccsc1NC(=O)CN1C(=O)NC2(CCCCC2)C1=O	nt	68	44*	nt	-30
CCOc1ccccc1-c1nc(-c2ccc(NC(=O)Cc3ccccc3OC)cc2)no1	4	54*	8.4*	0	-13
O=C(NCCc1ccccc1)C1CCCN1C(=O)NCc1ccccc1 (stereo not drawn)	-3	-9	-11	0	-2
Cc1ccc(OCCN2CCC2(C)C(=O)Nc2ccc3c(c2)OCO3)cc1 (stereo not drawn)	nt	nt	nt	nt	-1
O=C(NCc1ccco1)c1c2c(nc3ccccc13)CCC2	nt	89*	82*	1	6
CCN(CC)S(=O)(=O)c1cc(F)ccc1OC	35*	-3	-6	0	7
O=c1c2ccccc2c(C=Nc2ccc(O)cc2)c(O)n1Cc1ccccc1	34*	39	2	-2	-13
CSCC(C)N1CCC(Oc2cccc(C(=O)NCc3ccccn3)c2)CC1 (stereo not drawn)	nt	60	41	nt	43*
CCCCn1cnc2c(=S)nc(N)[nH]c21	-3	-9	4	0	25
CC(=O)Nc1ccc(NC(C)=O)s1	-3	-5	-2	0	21
CCn1c(C)c(C(C)=O)c(N2CCN(C(=O)c3ccco3)CC2)nc1=S	71*	2	-1	1	26
CCOc1ccc(C(=O)NC(=S)N(Cc2ccccc2)Cc2ccccc2)cc1	-7	-3	2	-1	25
O=[N+]([O-])c1cnc2ccccc2c1	10	4	6	0	10
CCc1ccc(C(=O)CSC2=C(C#N)C(c3ccco3)C(C(C)=O)=C(C)N2)cc1 (stereo not drawn)	-8	72*	12	-1	nt
Fc1ccc2c(c1)c1n[nH]c(=S)nc1n2CCc1ccccc1	nt	-10	5	nt	40*
Cc1c(-c2ccc(/C=N/NC(=O)C(=O)Nc3ccccc3F)o2)cccc1[N+](=O)[O-]	-8	7	-5	2	-85
CCCN(CC(=O)Nc1ccccc1OC)C(=O)Cn1c(=O)oc2ccccc21	nt	nt	nt	nt	0
CCC(CC)c1nnc(NC(=O)C2CC(=O)N(CCc3ccc(F)cc3)C2)s1 (stereo not drawn)	nt	2	5	nt	32*
O=C(CN1C(=O)/C(=C/c2ccco2)SC1=S)Nc1ccc(C(=O)O)c(O)c1	nt	92*	82*	nt	-41
Brc1ccc(C2Nc3cccc4cccc(c34)N2)o1	2	99*	104*	1	36
CN1C(=O)c2ccccc2NC(=O)[C@]12O[C@@H]2c1cccc(O)c1	-15	88*	70	nt	4
O=C(O)CSc1nc2sc3c(c2c(=O)n1-c1ccccc1)CCC3	-8	8	7	0	-4
CSc1nc(NCCN(C)C)c2sc3nc(-c4ccco4)c4c(c3c2n1)CCC4	nt	nt	nt	nt	-12
CC(C)[C@H](NC(N)=O)C(=O)Nc1cccc(S(=O)(=O)NC2=NCCCCC2)c1	nt	nt	nt	nt	4
CN1C(=O)C2(c3ccccc31)C1CCCC=C1C(C#N)=C(N)C2(C#N)C#N (stereo not drawn)	-13	44*	66*	0	-8
COc1ccc(NC(=O)c2cc(C)nc3ccccc23)cc1S(=O)(=O)N1CCOCC1	nt	nt	nt	nt	7
COc1ccc(C(CC(=O)N2CCCCC2)c2c(OC)cc(OC)c3c(-c4ccccc4)cc(=O)oc23)cc1 (stereo not drawn)	26	nt	nt	nt	1
COc1ccc(O)c(C(=O)c2cc(SCC(=O)O)c3nc4sc5c(c4c(=O)n3c2)CCCC5)c1	39*	81*	80*	0	-14
